Results filed as inconclusive are left out. Values without a mark were called inactive. The source made the active and inactive calls. Calls follow the shape of the dose curve; as a rule, active = well fitted inhibition curve with a large enough effect; inconclusive = small, poorly fitted or top-dose-only effect; inactive = no such curve, though single readings can be large or run the other way.
Experiment: NS1 protein of Zika virus - qHTS assay to identify small molecule inhibitors in human HEK 293 cells (AID 1347053); also: nearly all actives have a fitted effect of over 55% in size;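 as to activity change, negative = inhibition: plate controls were infected untreated cells for no effect and uninfected cells for full effect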
Conditions: HEK293 ZIKV MR766 infection, NS1 TR-FRET, 24 h; series mostly up to 46.1 µM; activity change, negative = inhibition: at the top concentration
How it was run: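 Compound-treated (1 h pre-infection) HEK 293 cells infected with ZIKV MR766, MOI = 0.5; after 24 h at 37 C, NS1 read by TR-FRET; data normalized to uninfected and infected controls.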
Potency is read from the fitted curve at half-maximal effect.

| Structure (SMILES) | activity change, negative = inhibition | Potency |
| --- | --- | --- |
| Cc1cc(NC(=O)Nc2ccc3c(ccn3C)c2)sn1 | -0.0005% | – |
| CC(C)(C=O)Cc1cc(C(C)(C)C)c(O)c(C(C)(C)C)c1 | 7.08% | – |
| NC(=O)C(=O)O | -3.09% | – |
| O=C(O)CC1CCCc2ccccc2C1O (configuration not stated) | -14.5% | – |
| Nc1nc(Nc2ccccc2)nc2c1ncn2[C@@H]1O[C@H](CO)[C@@H](O)[C@H]1O | 13% | – |
| NCCCS(=O)(=O)O | 23.5% | – |
| CCCN(CC1CC1)c1nc(C)nc(Nc2c(Cl)cc(Cl)cc2Cl)c1Cl | 3.62% | – |
| O=C1NC(=O)/C(=C/c2ccc(-c3ccc(F)cc3O)o2)S1 | 4.48% | – |
| O=C(c1ccc(OCCCc2cnc[nH]2)cc1)C1CC1 | -3.09% | – |
| Nc1nc(SCc2ccc([N+](=O)[O-])cc2)c2ncn([C@@H]3O[C@H](CO)[C@@H](O)[C@H]3O)c2n1 | 4.71% | – |
| c1cnc2c(c1)ccc1cccnc12 | – | 7.08 µM (active) |
| CC(C)NC[C@@H](O)c1ccc(O)c(O)c1 | 1.31% | – |
| O=c1[nH]c2cc([N+](=O)[O-])c([N+](=O)[O-])cc2[nH]c1=O | -5.17% | – |
| CC(=O)N[C@H](C(=O)O)C(C)(C)SN=O | 28.2% | – |
| Clc1ccc(N2CCN(Cc3c[nH]c4ncccc34)CC2)cc1 | 10.3% | – |
| COc1cc(SC)ccc1C(=O)N1CCC(Cc2ccccc2)CC1 | 16.6% | – |
| COc1ccc2c(c1)CCC1C2CC[C@@]2(C)C1CC[C@@H]2NCCCCCCN1C(=O)CCC1=O (some centres not stated) | 28.3% | – |
| CC1CN(S(=O)(=O)c2cccc3cnccc23)CCN1 (configuration not stated) | -4.08% | – |
| COC1=C(OC)C(=O)c2ccccc2C1=O | 31.7% | – |

| Structure (SMILES) | activity change, negative = inhibition | Potency |
| --- | --- | --- |
| CN(C)c1nc(N)c(C(=O)N=C(N)N)nc1Cl | -2.35% | – |
| NCCCCCCCCCCN | 13.7% | – |
| COc1cccc(C(=O)NCCN2CCN(c3ccc(Cl)cc3)CC2)c1 | 1.8% | – |
| CN1CCc2ccccc2Cc2[nH]c3ccccc3c2CC1 | 3.24% | – |
| CC(C)NCC(O)COc1cccc2ccccc12 (configuration not stated) | 0.544% | – |
| NC(N)=NC(=O)c1nc(Cl)c(N2CCCCCC2)nc1N | 32.8% | – |
| O=C(Nc1ccccc1)c1cc([N+](=O)[O-])ccc1Cl | -18.3% | – |
| Cn1cc(C2=C(c3ccc(Cl)cc3Cl)C(=O)NC2=O)c2ccccc21 | 7.6% | – |
| CCCCCCCC/C=C\CCCCCCCC(=O)NCCO | 5.67% | – |
| C[C@@H](CN1CCC(Cc2ccccc2)CC1)[C@@H](O)c1ccc(O)cc1 | 11.5% | – |
| Oc1cc2c(cc1O)CN(C(=S)NCCc1ccc(Cl)cc1)CCC2 | 9.15% | – |
| O=C(CCCCCN1CCN(c2ccccc2-c2ccccc2)CC1)NC1CCCc2ccccc21 (configuration not stated) | 11.5% | – |
| COC(=O)c1c(C)[nH]c(C)c1C(=O)c1ccccc1Cc1ccccc1 | -27.1% | – |
| CC(C)NC[C@H](O)COc1cccc2[nH]ccc12 | -3.62% | – |
| OC[C@H]1O[C@@H](n2cnc3c(NC4CCCCC4)ncnc32)[C@H](O)[C@@H]1O | -2.91% | – |
| O=C(/C=C/c1ccc(O)c(O)c1)OCCc1ccccc1 | 30% | – |
| CCCCCCCCCCCCCCCC(=O)OC(CC(=O)O)C[N+](C)(C)C (configuration not stated) | 4.31% | – |
| COc1cccc(OC)c1OCCNCC1COc2ccccc2O1 (configuration not stated) | -10.8% | – |

— PubChem BioAssay (NCATS)
